Sampled rows, rich in hits. Any-hit rate of the full collection: about 22%.
CYP2C9 inhib – blocks human cytochrome P450 2C9 | CYP2C9 Supersomes, luciferin-H conversion, luminescence | inhibition, % at 5 µM | 20% of 96,000 active;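 active = blocking of liver enzyme CYP2C9 beyond about 50% at 5 µM, limit read from the data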
CYP2C19 inhib – blocks human cytochrome P450 2C19. P33261. CYP2C19 Supersomes, luciferin-H EGE luminescence, 30 min. inhibition, % at 5 µM. 21% of 96,000 active;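 active = CYP2C19 inhibition above a set limit at 5 µM in the primary screen, cut at about 50% in these data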;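 note: plate controls were negative control wells for no effect and 2.5 mM tranylcypromine positive control for full effect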
Target sequence (P33261 whole entry, looked up): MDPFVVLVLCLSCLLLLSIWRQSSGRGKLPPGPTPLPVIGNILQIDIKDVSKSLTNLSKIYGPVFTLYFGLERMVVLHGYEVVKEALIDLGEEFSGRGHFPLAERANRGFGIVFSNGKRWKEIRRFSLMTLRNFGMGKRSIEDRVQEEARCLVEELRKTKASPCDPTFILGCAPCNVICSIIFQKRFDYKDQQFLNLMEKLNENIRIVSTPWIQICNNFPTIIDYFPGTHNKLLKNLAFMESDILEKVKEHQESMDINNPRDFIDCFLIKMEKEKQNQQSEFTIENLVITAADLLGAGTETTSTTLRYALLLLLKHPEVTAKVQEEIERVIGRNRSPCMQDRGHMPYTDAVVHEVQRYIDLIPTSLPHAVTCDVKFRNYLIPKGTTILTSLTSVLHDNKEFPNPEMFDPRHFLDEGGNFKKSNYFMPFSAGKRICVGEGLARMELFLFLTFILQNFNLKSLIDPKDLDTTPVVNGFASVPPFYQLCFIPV
CYP2C19 act – cytochrome P450 2C19 (human) activation. 96,000 tested, under 10 active. P33261. activation factor at 5 µM. recombinant CYP2C19, luciferin-H EGE luminescence; hits give high values; 0 = fully inhibited enzyme, 1 = untreated enzyme;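 active = activation factor of at least 2 at 5 µM in the primary screen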;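 note: 0 = wells with 2.5 mM tranylcypromine and 1 = vehicle-only wells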
cytoskel mod – cytoskeleton assembly modification | HUVEC TNFa F-actin phalloidin imaging, high content | inhibition, % at 2 µM | 0.18% of 91,000 active;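 active = inhibition above the batch mean plus 3 SD and confirmed as a hit by visual image inspection, cut at about 30% in these data, passing the limit was not always enough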
E-sel TNF inh – TNF alpha driven E-selectin expression inhibition. AID 1246. 0.71% of 120,000 active. HUVEC TNFa-induced E-selectin immunofluorescence, high content. inhibition, % at 2 µM;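 active = inhibition above the batch mean plus 3 SD, and confirmed as a hit on visual image review, cut at about 43% in these data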;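 note: 0% = TNF-stimulated DMSO wells and 100% = unstimulated control wells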
CYP2C9 activ – increases human cytochrome P450 2C9 activity; P11712; AID 1024; 1.4% of 96,000 active; recombinant CYP2C9, luciferin-H conversion, luminescence; hits give high values; factor 1 = untreated enzyme, 0 = blocked; activation factor at 5 µM;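 active = activation factor of 2 or more for CYP2C9 at a 5 µM dose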;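 note: 0 = sulfaphenazole-blocked wells and 1 = vehicle-only wells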
* marks the source's active call; other numbers are inactive results; nt = no result given.

SMILES	CYP2C9 inhib	CYP2C19 inhib	CYP2C19 act	cytoskel mod	E-sel TNF inh	CYP2C9 activ
Clc1ccc(-c2cn3nc4c(nc3n2)CCCC4)cc1	7	17	0.8	nt	7	0.9
CCOc1cc(C(=S)N2CCCCC2)ccc1OS(=O)(=O)c1ccc(Br)cc1	69*	56*	0.4	7	2	0.3
CCCn1cnc2c(c1=O)c1nc3ccccc3nc1n2CCc1ccccc1	39	90*	0.1	2	14	0.6
O=C(CSc1nc2cc(Cl)ccc2s1)N1CCN(C(=O)c2ccco2)CC1	86*	86*	0.1	15	-28	0.1
CCOc1cc(CNc2ccc(CNc3ncn[nH]3)cc2)ccc1OCc1ccccc1	nt	nt	nt	nt	4	nt
CCOC(=O)C1=C(C)C(c2ccccc2)NC(=S)N1 (stereo not drawn)	24	63*	0.4	-6	-34	0.8
CN1C(=O)CC(n2c(CO)nc3ccccc32)C1=O (stereo not drawn)	27	21	0.8	-20	-25	0.7
CCn1c(SCc2cccc(C)c2)nnc1-c1ccccc1	5	97*	0	-17	4	1
CSc1nnc2c(n1)OC(C)N(C(=O)c1ccccc1)c1ccccc1-2 (stereo not drawn)	54*	24	0.8	nt	nt	0.5
Fc1ccc(Sc2ccccc2CNC2=NCCN2)cc1	nt	nt	nt	nt	-5	nt
Cc1onc(-c2ccccc2Cl)c1C(=O)NCc1ccc(N2CCCC2=O)cc1	67*	53*	0.5	-1	13	0.3
O=C(CSc1nnc(-c2c[nH]c3ccccc23)o1)N1CCCCC1	7	41	0.6	16	21	0.9
O=C(O)C1C2C=CC(C2)C1C(=O)NCCCc1ccccc1 (stereo not drawn)	nt	nt	nt	nt	68*	nt
CC1(C)NC(=O)N(CNc2cc(Cl)ccc2Cl)C1=O	-206	88*	0.1	-10	15	3.1*
CCOC(=O)c1ccc(NC(=O)c2c(O)c3ccccc3n(C)c2=O)cc1	-3	-15	1.1	nt	nt	1
O=C(c1cc(-c2cccs2)on1)N1CCN(c2ccccc2)CC1	72*	63*	0.4	-35	23	0.3
CCCCN(c1ccccc1)S(=O)(=O)c1ccc2c(c1)CCN2C(=O)CCC(=O)O	32	7	0.9	20	0	0.7
CCCCn1c(SCC(=O)N2CCCC2)nnc1-c1ccccc1	1	52*	0.5	-11	-11	1
S=c1[nH]cc(-c2ccccc2)n1-c1ccccc1	78*	79*	0.2	23	11	0.2
C/C(=N\NS(=O)(=O)c1ccc(C)cc1)c1ccc(Br)s1	71*	58*	0.4	4	-12	0.3
CC(CCc1ccccc1)NS(=O)(=O)c1ccccc1 (stereo not drawn)	75*	55*	0.5	25	-8	0.3
Cc1cccc(C(C)C)c1NC(=O)CN(C)Cc1cccc(F)c1	nt	nt	nt	nt	-25	nt
N#Cc1c(Cl)c(Cl)c2nnc(-c3ccc(Br)cc3)n2c1Cl	94*	39	0.6	-4	-22	0.1
CCCc1nc(NCc2ccco2)c(C#N)c2c1COC(C)(C)C2	29	6	0.9	nt	nt	0.7
O=C(NCc1ccco1)C(c1cccnc1)N(C(=O)Cn1nnc2ccccc21)c1ccc(F)cc1 (stereo not drawn)	2	12	0.9	-9	7	1
SMILES	CYP2C9 inhib	CYP2C19 inhib	CYP2C19 act	cytoskel mod	E-sel TNF inh	CYP2C9 activ
FC(F)(F)c1cc(-c2cccs2)nc(N2CCOCC2)n1	30	9	0.9	12	6	0.7
N#C/C(C(=O)NCc1ccco1)=C1/SC=C(c2ccccc2)N1c1ccccc1	nt	nt	nt	nt	2	nt
Cc1ccc(-c2nc3cccnc3o2)cc1NC(=O)COc1ccc(Cl)cc1C	64*	26	0.7	35	0	0.4
Cc1nc2c(c(=O)n1CCC1=CCCCC1)c1nc3ccccc3nc1n2/N=C/c1ccccc1	35	9	0.9	1	-6	0.6
Cn1c(SCC(=O)Nc2ccc3c(c2)OCCO3)nnc1-c1ccco1	63*	52*	0.5	-18	-14	0.4
Cc1ccc(C(=O)ON=C2CCN(S(=O)(=O)c3ccccc3)CC2)cc1	-3	12	0.9	-42	-1	1
Cc1ccc(NC(=O)CN(C)C(=O)CCCN2C(=O)c3ccccc3C2=O)cc1	21	22	0.8	20	14	0.8
COc1ccc(OCC(O)CON2C(=O)c3ccccc3C2=O)cc1 (stereo not drawn)	20	32	0.7	8	9	0.8
CCOC(=O)N1CCN(S(=O)(=O)c2cc(Cl)c(OC)cc2Cl)CC1	nt	nt	nt	-23	5	nt
COc1ccc(-c2nc(N)n[nH]2)cc1OC	-3	6	0.9	19	14	1
CCOc1ccccc1NC(=S)NCc1ccco1	-31	87*	0.1	0	22	1.3
Cc1ccc(Oc2ccc(Cl)cc2NC(=O)c2ccc(F)cc2F)cc1	nt	nt	nt	nt	-16	nt
CCNS(=O)(=O)c1ccc(NC(=O)Cn2nc(C(F)(F)F)cc2C)cc1	57*	-17	1.2	0	-11	0.4
COC(=O)c1c(C)[nH]c(C(=O)CSc2ccc(Cl)cc2)c1C	68*	27	0.7	7	-1	0.3
O=C(Nc1cccc(NC(=O)c2cccs2)c1)c1ccc2c(c1)OCO2	nt	nt	nt	nt	-7	nt
C=CCNC(=O)NC(=O)COC(=O)COc1ccc(Br)cc1F	0	-3	1	8	nt	1
CCC(C)(C)NC(=O)C(c1ccc(C)cc1)N(CCN1CCOCC1)C(=O)CNC(=O)c1cccs1 (stereo not drawn)	nt	nt	nt	nt	7	nt
CCN(CC)C(=O)CSc1nc2sc3c(c2c(=O)n1-c1ccc(C)cc1)CC(C)(C)SC3	96*	52*	0.5	-4	-10	0
O=C(Nc1cccc(O)c1)c1noc2c1CCCCC2	33	70*	0.3	-14	0	0.7
COC(=O)c1c(C)[nH]c(C(=O)CN2CCOCC2)c1C	33	62*	0.4	9	nt	0.7
COc1cc(CN2CCN(c3ccccc3F)CC2)cc(OC)c1O	14	80*	0.2	-1	8	0.9
COc1ccccc1C(=O)n1nc(-c2cccnc2)nc1N	12	-5	1.1	nt	10	0.9
Cn1c(NCc2ccco2)nc2ccccc21	-14	17	0.8	23	16	1.1
O=C(CSc1ccc2c(c1)OCCO2)Nc1ncc(Cl)cc1Cl	82*	76*	0.2	6	-8	0.2
COc1ccc(OC)c2c1CCC2=O	nt	nt	nt	-12	-2	nt
CN1C2C=C3C(C#N)=C(N)C(C#N)(C#N)[C@@H](c4ccc(Cl)cc4)[C@@H]3C1CC2 (stereo partly drawn)	-4	-8	1.1	-15	14	1
